# Experimental data as given in the supplement of paper PMC10849652.
# The full data set covers some 7,900 targets. This sample favours those with a hit. About 0.6% of all pairs of compound and target were hits. Unmarked numbers belong to inactive results.
# Assays:
# Experiment in all cases: log2 fold change, soluble protein after heating vs DMSO (PISA); higher = thermal stabilisation; K562 cells, 10 uM, 30 min; active = over 0.2 and 3.5 SD of the protein, either way, in both replicates (recomputed)
# bafetinib = compound: Cc1ccc(NC(=O)c2ccc(CN3CC[C@H](N(C)C)C3)c(C(F)(F)F)c2)cc1Nc1nccc(-c2cncnc2)n1 [bafetinib]
# Outline: (§1)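 Values are thermal stability changes relative to control samples and are taken from duplicates. They are stated as log2 fold changes. Before quantification by TMTpro 16plex LC-MS/MS with equalised channel sums, K562 cells at 2×10^6 cells/mL were treated with 10 μM compound for 30 min, heated in aliquots for 3 min across 48°C-58°C, pooled, extracted in PBS with 0.5% NP-40 at 4°C, and centrifuged at 21,000xg for 90 min to give the soluble supernatant.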
# [1] = compound: Cc1cccc(CC(=O)N2CCc3c2ccc(-c2cn(C)c4ncnc(N)c24)c3F)n1
# Outline: as §1
# nilotinib = compound: Cc1cn(-c2cc(NC(=O)c3ccc(C)c(Nc4nccc(-c5cccnc5)n4)c3)cc(C(F)(F)F)c2)cn1 [nilotinib]
# Outline: as §1
# [2] = compound: Cc1nc(Nc2n[nH]c3c2CN(C(=O)N[C@H](CN(C)C)c2ccccc2)C3(C)C)c2sccc2n1
# Outline: as §1
# dasatinib = compound: Cc1nc(Nc2ncc(C(=O)Nc3c(C)cccc3Cl)s2)cc(N2CCN(CCO)CC2)n1 [dasatinib]
# Outline: as §1
# [3] = compound: Cc1ncc(-c2ccnc(Nc3ccc(S(C)(=O)=O)cc3)n2)n1C(C)C
# Outline: as §1
# [4] = compound: Cn1cc(-c2ccc3c(c2)CCN3C(=O)Cc2cccc(C(F)(F)F)c2)c2c(N)ncnc21
# Outline: as §1
# [5] = compound: Cn1cc(-c2ccc3nnc(C(F)(F)c4ccc5ncccc5c4)n3n2)cn1
# Outline: as §1
# tipifarnib = compound: Cn1cncc1[C@@](N)(c1ccc(Cl)cc1)c1ccc2c(c1)c(-c1cccc(Cl)c1)cc(=O)n2C [tipifarnib]
# Outline: as §1
# mubritinib = compound: FC(F)(F)c1ccc(/C=C/c2nc(COc3ccc(CCCCn4ccnn4)cc3)co2)cc1 [mubritinib]
# Outline: as §1
# [6] = compound: NC(=O)Nc1cc(-c2cccc(F)c2)sc1C(=O)N[C@H]1CCCNC1
# Outline: as §1
# [7] = compound: NC(=O)c1cnc(N[C@@H]2CCCC[C@@H]2N)nc1Nc1cccc(-n2nccn2)c1
# Outline: as §1
# [8] = compound: NC1(c2ccc(-c3nc4ccn5c(=O)[nH]nc5c4cc3-c3ccccc3)cc2)CCC1
# Outline: as §1
# [9] = compound: NCC(=O)Nc1ccc(-n2nc(C(F)(F)F)cc2-c2ccc3c(ccc4ccccc43)c2)cc1
# Outline: as §1
# entinostat = compound: Nc1ccccc1NC(=O)c1ccc(CNC(=O)OCc2cccnc2)cc1 [entinostat]
# Outline: as §1
# vorinostat = compound: O=C(CCCCCCC(=O)Nc1ccccc1)NO [vorinostat]
# Outline: as §1
# citarinostat = compound: O=C(CCCCCCNC(=O)c1cnc(N(c2ccccc2)c2ccccc2Cl)nc1)NO [citarinostat]
# Outline: as §1
# silmitasertib = compound: O=C(O)c1ccc2c(c1)nc(Nc1cccc(Cl)c1)c1ccncc12 [silmitasertib]
# Outline: as §1
# [10] = compound: O=C1NC(=O)C(c2cnc3ccccn23)=C1c1cn2c3c(cc(F)cc13)CN(C(=O)N1CCCCC1)CC2
# Outline: as §1
# [11] = compound: c1cc(OCCN2CCCCC2)cc(-c2n[nH]c3ccc(-c4nnc[nH]4)cc23)c1
# Outline: as §1
# UniProt Q86WV6, sequence (Q86WV6 whole entry, looked up): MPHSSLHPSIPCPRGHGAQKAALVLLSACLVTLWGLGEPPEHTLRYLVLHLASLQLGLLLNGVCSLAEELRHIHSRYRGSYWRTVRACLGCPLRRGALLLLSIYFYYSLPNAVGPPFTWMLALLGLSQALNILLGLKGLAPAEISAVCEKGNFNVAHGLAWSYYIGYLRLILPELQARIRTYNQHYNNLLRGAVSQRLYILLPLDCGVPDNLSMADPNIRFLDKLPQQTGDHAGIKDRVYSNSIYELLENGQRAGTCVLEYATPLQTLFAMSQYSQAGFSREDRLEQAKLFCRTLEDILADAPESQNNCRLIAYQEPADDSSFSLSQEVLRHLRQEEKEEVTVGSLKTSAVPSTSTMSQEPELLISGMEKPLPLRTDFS
# UniProt O00258, sequence (O00258 whole entry, looked up): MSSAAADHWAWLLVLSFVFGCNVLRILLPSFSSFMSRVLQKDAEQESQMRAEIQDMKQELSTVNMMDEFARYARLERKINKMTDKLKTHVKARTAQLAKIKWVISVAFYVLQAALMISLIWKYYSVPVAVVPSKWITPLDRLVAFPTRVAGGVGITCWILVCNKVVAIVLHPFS
# UniProt Q9BV38, sequence (Q9BV38 whole entry, looked up): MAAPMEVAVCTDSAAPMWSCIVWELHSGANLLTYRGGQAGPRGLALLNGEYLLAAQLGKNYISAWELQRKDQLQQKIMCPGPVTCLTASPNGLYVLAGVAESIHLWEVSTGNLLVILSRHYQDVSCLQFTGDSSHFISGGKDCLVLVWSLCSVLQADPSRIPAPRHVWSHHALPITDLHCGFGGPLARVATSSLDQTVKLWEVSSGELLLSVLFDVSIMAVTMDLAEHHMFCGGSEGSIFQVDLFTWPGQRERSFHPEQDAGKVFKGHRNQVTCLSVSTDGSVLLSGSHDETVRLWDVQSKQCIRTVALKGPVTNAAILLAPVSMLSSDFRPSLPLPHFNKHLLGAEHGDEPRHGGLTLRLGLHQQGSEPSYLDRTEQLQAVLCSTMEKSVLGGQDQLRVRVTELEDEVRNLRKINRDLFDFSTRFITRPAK
# UniProt Q9Y4E8, sequence (Q9Y4E8 whole entry, looked up): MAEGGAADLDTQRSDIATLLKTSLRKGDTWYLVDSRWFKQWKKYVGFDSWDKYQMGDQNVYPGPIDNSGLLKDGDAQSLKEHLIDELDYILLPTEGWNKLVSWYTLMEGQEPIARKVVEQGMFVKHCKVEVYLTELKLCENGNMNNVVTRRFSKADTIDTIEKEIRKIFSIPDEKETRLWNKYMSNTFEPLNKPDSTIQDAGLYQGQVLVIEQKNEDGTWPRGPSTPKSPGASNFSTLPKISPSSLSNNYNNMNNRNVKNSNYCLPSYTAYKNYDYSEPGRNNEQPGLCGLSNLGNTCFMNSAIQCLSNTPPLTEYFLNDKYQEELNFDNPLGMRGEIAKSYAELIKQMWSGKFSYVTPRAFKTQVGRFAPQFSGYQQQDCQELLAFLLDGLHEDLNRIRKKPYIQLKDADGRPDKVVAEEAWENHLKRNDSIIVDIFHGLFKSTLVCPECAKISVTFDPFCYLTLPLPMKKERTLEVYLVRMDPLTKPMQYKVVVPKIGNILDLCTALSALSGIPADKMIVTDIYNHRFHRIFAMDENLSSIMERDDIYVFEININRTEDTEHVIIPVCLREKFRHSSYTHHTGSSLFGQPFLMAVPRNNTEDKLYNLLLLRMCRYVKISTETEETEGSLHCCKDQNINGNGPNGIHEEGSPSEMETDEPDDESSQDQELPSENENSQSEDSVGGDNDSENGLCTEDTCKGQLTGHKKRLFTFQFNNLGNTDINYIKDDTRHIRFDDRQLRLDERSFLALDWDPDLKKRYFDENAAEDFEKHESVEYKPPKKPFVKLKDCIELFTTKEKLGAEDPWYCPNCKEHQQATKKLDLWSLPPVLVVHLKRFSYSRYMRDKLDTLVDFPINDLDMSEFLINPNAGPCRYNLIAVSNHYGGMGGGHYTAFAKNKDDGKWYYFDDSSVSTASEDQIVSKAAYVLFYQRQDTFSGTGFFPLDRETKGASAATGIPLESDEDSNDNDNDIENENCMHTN
# UniProt Q6NUQ4, sequence (Q6NUQ4 whole entry, looked up): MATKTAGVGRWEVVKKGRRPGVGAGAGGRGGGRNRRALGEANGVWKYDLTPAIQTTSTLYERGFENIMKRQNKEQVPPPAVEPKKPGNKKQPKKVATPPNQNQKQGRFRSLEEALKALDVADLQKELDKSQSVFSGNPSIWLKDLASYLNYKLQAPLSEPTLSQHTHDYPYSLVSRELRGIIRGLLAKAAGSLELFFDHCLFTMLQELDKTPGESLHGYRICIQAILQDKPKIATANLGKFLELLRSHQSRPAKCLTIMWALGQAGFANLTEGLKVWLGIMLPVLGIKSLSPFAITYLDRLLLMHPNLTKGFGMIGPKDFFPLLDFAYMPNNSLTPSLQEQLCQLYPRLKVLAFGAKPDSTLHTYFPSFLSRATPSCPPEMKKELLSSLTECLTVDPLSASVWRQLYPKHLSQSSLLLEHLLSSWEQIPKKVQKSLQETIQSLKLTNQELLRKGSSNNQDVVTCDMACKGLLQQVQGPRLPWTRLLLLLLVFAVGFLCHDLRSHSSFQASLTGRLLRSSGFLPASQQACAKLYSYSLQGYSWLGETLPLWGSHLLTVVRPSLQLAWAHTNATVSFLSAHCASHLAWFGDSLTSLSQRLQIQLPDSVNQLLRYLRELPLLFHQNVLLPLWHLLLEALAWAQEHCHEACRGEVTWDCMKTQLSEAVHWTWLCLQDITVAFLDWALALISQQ
# UniProt A5PLN9, sequence (A5PLN9 whole entry, looked up): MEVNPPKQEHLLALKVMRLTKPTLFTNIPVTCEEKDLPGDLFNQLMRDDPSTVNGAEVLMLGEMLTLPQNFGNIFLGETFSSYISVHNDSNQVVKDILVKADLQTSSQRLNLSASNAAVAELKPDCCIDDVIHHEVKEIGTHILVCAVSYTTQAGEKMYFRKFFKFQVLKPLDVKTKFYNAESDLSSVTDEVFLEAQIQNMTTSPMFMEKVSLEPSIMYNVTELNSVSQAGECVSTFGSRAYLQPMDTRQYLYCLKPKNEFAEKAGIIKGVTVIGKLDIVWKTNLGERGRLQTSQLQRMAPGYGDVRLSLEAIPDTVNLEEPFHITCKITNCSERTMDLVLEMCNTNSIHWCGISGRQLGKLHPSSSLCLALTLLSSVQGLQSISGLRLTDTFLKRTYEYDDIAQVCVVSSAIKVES
# UniProt Q9HAD4, sequence (Q9HAD4 whole entry, looked up): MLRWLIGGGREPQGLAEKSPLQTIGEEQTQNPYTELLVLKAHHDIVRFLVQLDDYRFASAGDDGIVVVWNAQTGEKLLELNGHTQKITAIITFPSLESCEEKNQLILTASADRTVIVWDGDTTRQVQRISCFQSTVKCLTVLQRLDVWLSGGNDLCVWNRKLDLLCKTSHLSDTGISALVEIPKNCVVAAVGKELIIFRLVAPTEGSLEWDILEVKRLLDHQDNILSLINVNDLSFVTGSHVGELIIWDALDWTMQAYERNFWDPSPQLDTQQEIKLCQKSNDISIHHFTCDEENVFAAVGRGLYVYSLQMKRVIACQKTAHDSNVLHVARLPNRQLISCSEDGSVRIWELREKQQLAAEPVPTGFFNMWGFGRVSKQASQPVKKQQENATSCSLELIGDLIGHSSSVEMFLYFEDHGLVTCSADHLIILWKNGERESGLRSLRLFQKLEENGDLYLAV
# UniProt P28908, sequence (P28908 whole entry, looked up): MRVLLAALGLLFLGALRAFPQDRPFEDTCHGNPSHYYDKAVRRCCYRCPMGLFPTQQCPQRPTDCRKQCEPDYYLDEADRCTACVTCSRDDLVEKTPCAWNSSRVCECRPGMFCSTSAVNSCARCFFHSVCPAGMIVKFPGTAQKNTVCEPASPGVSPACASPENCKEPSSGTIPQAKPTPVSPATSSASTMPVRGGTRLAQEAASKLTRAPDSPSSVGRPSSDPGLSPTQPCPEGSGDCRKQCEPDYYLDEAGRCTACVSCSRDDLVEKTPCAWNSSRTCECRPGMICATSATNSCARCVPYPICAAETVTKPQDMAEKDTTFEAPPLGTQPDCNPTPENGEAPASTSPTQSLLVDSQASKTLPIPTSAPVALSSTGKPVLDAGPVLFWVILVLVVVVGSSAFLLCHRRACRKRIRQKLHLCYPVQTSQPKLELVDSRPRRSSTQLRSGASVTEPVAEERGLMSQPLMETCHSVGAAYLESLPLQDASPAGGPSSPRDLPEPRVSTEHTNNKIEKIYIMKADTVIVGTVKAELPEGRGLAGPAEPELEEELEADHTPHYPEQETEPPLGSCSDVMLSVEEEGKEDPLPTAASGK
# UniProt P51668, sequence (P51668 whole entry, looked up): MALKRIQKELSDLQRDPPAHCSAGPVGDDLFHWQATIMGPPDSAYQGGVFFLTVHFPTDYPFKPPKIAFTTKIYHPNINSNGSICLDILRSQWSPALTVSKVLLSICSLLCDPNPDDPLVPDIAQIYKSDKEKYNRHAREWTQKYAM
# UniProt Q9BZI7, sequence (Q9BZI7 whole entry, looked up): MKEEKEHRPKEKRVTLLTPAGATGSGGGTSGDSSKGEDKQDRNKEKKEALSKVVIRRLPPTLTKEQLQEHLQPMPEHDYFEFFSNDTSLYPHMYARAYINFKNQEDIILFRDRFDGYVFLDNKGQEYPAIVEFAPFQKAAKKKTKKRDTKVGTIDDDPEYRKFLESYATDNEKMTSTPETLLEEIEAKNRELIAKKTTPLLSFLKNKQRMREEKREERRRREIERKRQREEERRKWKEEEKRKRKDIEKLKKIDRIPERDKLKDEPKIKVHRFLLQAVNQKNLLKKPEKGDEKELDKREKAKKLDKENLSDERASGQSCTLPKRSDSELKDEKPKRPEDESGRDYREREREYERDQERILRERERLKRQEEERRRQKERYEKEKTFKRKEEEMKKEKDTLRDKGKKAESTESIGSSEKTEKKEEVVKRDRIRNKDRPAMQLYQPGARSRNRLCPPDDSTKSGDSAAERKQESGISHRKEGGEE
Target,log2 fold change (bafetinib),log2 fold change [1],log2 fold change (nilotinib),log2 fold change [2],log2 fold change (dasatinib),log2 fold change [3],log2 fold change [4],log2 fold change [5],log2 fold change (tipifarnib),log2 fold change (mubritinib),log2 fold change [6],log2 fold change [7],log2 fold change [8],log2 fold change [9],log2 fold change (entinostat),log2 fold change (vorinostat),log2 fold change (citarinostat),log2 fold change (silmitasertib),log2 fold change [10],log2 fold change [11]
USP15 (UniProt Q9Y4E8),-0.01,0.047,-0.064,-0.082,-0.099,0.005,0.021,0.044,-0.081,0.023,-0.017,-0.078,-0.185,-0.066,0.052,0.044,0.064,0.035,-0.016,-0.022
TNFRSF8 (UniProt P28908),0.01,-0.089,0.074,-0.049,0.032,0.043,0.014,0.032,0.042,0.069,-0.12,0.128,0.106,0.025,-0.066,-0.078,-0.003,-0.052,-0.053,-0.025
WARS2 (UniProt Q9UGM6),-0.183,0.016,-0.086,-0.008,-0.147,0.047,0.022,-0.056,-0.046,-0.569 (active),-0.082,-0.019,-0.101,-0.08,0.076,0.037,0.095,0.07,0.01,-0.023
VPS11 (UniProt Q9H270),-0.033,0.006,-0.048,-0.006,-0.154,0.005,-0.016,-0.004,-0.093,0.027,-0.012,-0.053,-0.159,-0.028,0.015,0.145,0.065,0.025,0.024,0.084
WDR41 (UniProt Q9HAD4),-0.139,0.169,0,-0.076,-0.082,-0.017,0.012,-0.003,0.023,0.071,0,-0.005,-0.173,-0.005,0.038,0.091,0.036,0.031,-0.11,-0.07
TMTC3 (UniProt Q6ZXV5),-0.07,-0.02,-0.036,0,-0.055,0.015,-0.051,0.061,-0.018,0.011,-0.028,-0.113,-0.135,-0.097,-0.046,0.025,0.005,0.025,-0.037,-0.089
WRB (UniProt O00258),-0.072,-0.011,0.015,0.005,0.031,-0.036,-0.011,0.089,0.024,0.052,0.003,0.019,-0.018,0.006,-0.011,-0.035,0.034,0.028,0.062,-0.042
TMEM263 (UniProt Q8WUH6),-0.434,0.037,-0.079,-0.027,-0.249,0.124,-0.011,0.02,-0.182,0.054,-0.044,-0.335,-0.389,-0.299,0.123,0.058,0.068,0.057,-0.08,-0.037
TMEM173 (UniProt Q86WV6),0.007,0.019,-0.129,-0.013,-0.156,0.003,0.001,-0.046,0.021,0.066,0.002,-0.041,-0.078,-0.06,0.032,-0.09,-0.028,-0.041,0.035,0.006
WDR18 (UniProt Q9BV38),-0.031,0.05,-0.059,-0.024,0,-0.048,0.029,-0.016,-0.018,0.022,0.013,-0.021,-0.043,0.054,0.019,0.025,0.018,0.013,-0.03,0.017
TRAPPC13 isoform 5 (UniProt A5PLN9),0.11,0.149,-0.019,0,-0.346 (active),-0.056,0.002,-0.112,-0.011,0.057,-0.01,-0.248,-0.269,-0.148,0.045,0.079,0.136,0.017,-0.016,-0.13
WDR11 (UniProt Q9BZH6),0.063,-0.067,-0.229,0.051,0.056,-0.121,-0.018,0.046,0.038,0.051,0.039,-0.164,-0.087,-0.192,-0.024,-0.007,-0.067,-0.025,-0.016,-0.036
USP25 isoform 3 (UniProt Q9UHP3),-0.043,0.029,-0.021,-0.017,-0.048,0.018,-0.038,0.009,-0.024,0.023,-0.038,-0.027,-0.071,-0.067,0.001,-0.019,-0.021,0.051,-0.03,0.011
UPF3B (UniProt Q9BZI7),0.108,0.055,-0.15,0.098,0.143,-0.085,-0.225,-0.24,0.106,-0.098,0.092,0.11,0.315,0.096,-0.079,0,-0.125,0.149,0.245,-0.278
UBE2D1 (UniProt P51668),-0.065,-0.345 (active),-0.002,0.046,-0.083,-0.074,0.036,-0.075,-0.089,0.085,0.119,0.042,-0.143,-0.039,-0.168,0.164,0.062,0.049,,0.011
TMEM214 (UniProt Q6NUQ4),0.017,0.029,-0.117,-0.02,-0.071,0.023,-0.022,-0.041,-0.047,0.005,-0.01,0.049,-0.003,0.022,0.003,0.047,-0.01,0.006,0.02,-0.022
